Our source for the growth values is PubChem BioAssay (NCI).

Molecules are shown by their SMILES. “And” between values parts separate entries of the source, which are not always exact repeats. Identical values can stand only once. The panel holds about 83,000 compounds, 20% with a hit somewhere; the sample as a whole holds those more often.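 Values shown are percent growth following 48 h exposure of cells in 96-well plates to a single concentration of compound; below 10 was considered active.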 Unmarked numbers belong to inactive results. The source made the active and inactive calls.

The test deals with MDA-MB-468 breast. Nature of the test: NCI-60 one-dose screen, 48 h (100 = growth as untreated, 0 = no growth, -100 = all killed). The conditions noted are these: 10 µM unless noted.
As to `CC(=O)c1cc(Cl)ccc1O`, the growth was 97.5%.
In the case of `CCCCCCNC(=O)Oc1ccc(/C(=C(\C)c2ccccc2)c2ccc(OCCN3CCCCC3)cc2)cc1` it was 64.2%; in that of `O=C(CN1C(=O)/C(=C/c2ccccc2)SC1=S)N1CCOCC1`, 82.4%; in that of `COc1nc(N)nc2c1ncn2C1OC(CO)CC1O` (stereo not given), 98.5%.
Consider `Cc1ccc(C(=O)Nc2ccc(Cl)cc2C(=O)NCc2ccccc2)cc1`, for which the growth is 83%.
In the case of `COc1cccc(-c2nn(-c3ccccc3)cc2-c2ccnc(NCCCNS(=O)(=O)c3ccc(C(F)(F)F)cc3)c2)c1` it was -9.51% (active); in that of `Cc1cc(NS(=O)(=O)c2ccc(N=Nc3cc(N=Nc4ccc(S(=O)(=O)Nc5cc(C)nc(C)n5)cc4)c4c(NC(=O)C(Cl)Cl)cccc4c3OC(=O)C(Cl)Cl)cc2)nc(C)n1` (tested in a mixture with another compound), 103% and 78.5%.
In the case of `C[C@@H](Oc1cc(-c2cnn(C3CC4(CNC4)C3)c2)cnc1N)c1c(Cl)ccc(F)c1Cl` it was 20.5%.
To `O=C(/C=C/c1cccc(Cl)c1)c1cccc(OCCCCOc2cccc(C(=O)/C=C/c3cccc(Cl)c3)c2)c1` belongs 99.2%; to `O=C(NCCc1ccccc1)C1CCC(=O)N1Cc1ccc(Br)cc1` (stereo not given), 108%.
Turning to `CC1(C)CCC(=NNC(N)=S)CC1`, the growth is 103%.
In the case of `COc1cc(/C=C/C(=O)/C=C/c2cc(OC)c3c(c2)OCO3)cc2c1OCO2` it was 76.2%; in that of `O=C1/C=C/[C@@H](O)[C@@H]2C[C@@H](O)C[C@H]2/C=C/CCC[C@H](CCc2ccc(C(F)(F)F)cc2)O1`, -20.3% (active); in that of `Cc1nc2sc(C(=O)Nc3cccc4c3OCCO4)c(N)c2cc1C(C)O` (stereo not given), 3.42% (active).
For `CC(C)C1=CC2=C(C=O)C[C@@H]3[C@](C)(CCC[C@@]3(C)C(=O)OCC#CCN3CCCC3)[C@H]2CC1`, the growth was 51.3%.
To `O=C(/C=C/c1cccnc1)NCCCCC1CCCN(C(=O)c2ccccc2)C1` (stereo not given) belongs 87.9%; to `COc1ccc(/C=C/C(=O)c2cccc(NS(C)(=O)=O)c2)cc1`, 47%.
In the case of `CCOC(=O)n1cc(-c2nonc2-c2cn(C(=O)OCC)c3ccc(Br)cc23)c2ccccc21` it was 85.9%.
To `COc1ccc(C(O)c2ccccc2)cc1` (stereo not given) belongs 3.29% (active).
With `Cc1ccc(-c2cc(-c3ccc(Cl)cc3)nc(NC(=O)c3cccnc3)n2)cc1`, the growth is 106%.
As for `O=C(c1ccccc1)C(CN1CCOCC1)c1ccccc1` (stereo not given), the growth was -68.7% (active).
To `CCC(C)(O)c1ccc(C)cc1` (stereo not given) belongs 110%; to `Cc1ccc(-c2nc([P+](c3ccccc3)(c3ccccc3)c3ccccc3)c(Nc3ccccc3)o2)cc1`, -41.8% (active); to `O=C(NO)c1ccc(Cn2c(=O)n(-c3ccccc3F)c(=O)c3ccccc32)cc1`, -10.8% (active).
In the case of `COCCOC(=O)c1ccc(C(C)C)cc1`, the growth is 106%.
To `N#Cc1c2c(nc3n[nH]c(N)c13)CCCC2` belongs 93.6%; to `O=[N+]([O-])c1ccc(NS(=O)(=O)c2ccc(Cl)c(Cl)c2)cc1`, 64.6%.
To `COC(CCCl)c1ccc(Cl)cc1` (stereo not given) belongs 102%.
In the case of `CS(=O)(=O)N1CCN(Cc2cc3nc(-c4cccc5[nH]ncc45)nc(N4CCOCC4)c3s2)CC1` (tested in a mixture with another compound) it was -47.9% (active); in that of `CC(=O)N(O)CCCCCNC(=O)CCC(=O)N(O)CCCCCNC(=O)CCC(=O)N(O)CCCCCN(CCCCCCCCCC[P+](c1ccccc1)(c1ccccc1)c1ccccc1)CCCCCCCCCC[P+](c1ccccc1)(c1ccccc1)c1ccccc1`, -42.6% (active).
On to `COc1ccc(C2CC(c3cccc(Nc4nc(Cl)nc5cc(OC)c(OC)cc45)c3)=Nc3c(N)nc(N)nc3N2)cc1` (stereo not given), for which the growth is 92.3%.
Consider `c1ccc(-c2ccc(-c3nc4ccccc4[nH]3)cc2)cc1`, for which the growth was 87%.
To `COc1ccc(/C=C/C(=O)C(=O)/C=C/c2ccc(OC)c(OC)c2)cc1OC` belongs 20.1%.
Turning to `CN1CCN(C(=O)[C@@]2(C)CC[C@]3(C)CC[C@]4(C)C(=CC[C@@H]5[C@@]6(C)CC[C@H](OC(=O)c7cccnc7)C(C)(C)[C@@H]6CC[C@]54C)[C@@H]3C2)CC1`, the growth was 92.6%.
For the compound `CCOc1ccccc1/C=N\Nc1ccc(S(=O)(=O)c2ccc(N/N=C/c3ccccc3OCC)cc2)cc1`, the growth is 96.8%.
Consider `O=C1NC(=C(Cl)Cl)/C(=N\S(=O)(=O)NCc2ccccc2)N1`, for which the growth is 45.1%.
To `C[C@@H]1N=C(c2ccc(Cl)cc2Cl)Nc2nc3ccccn3c2C1=O` belongs 53.9%; to `O=C1C(=O)c2cccnc2-c2ncccc21`, -91% (active).
In the case of `CCNCc1ccccc1` it was 98.6%.
To `Cc1ccc(-c2nc3ccccn3c2/C=C2/C(=O)Nc3cc(Cl)ccc32)cc1` belongs 67%.
